Source: PubChem BioAssay (NCI)
About 83,000 compounds went through this panel and 20% of them were active in at least one assay; those are over-represented in the sample as a whole.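 The test compound was applied at a single concentration to cells in 96-well plates for 48 hours, and percent growth was recorded.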 The source made the active and inactive calls. The calls were made as follows: active = growth percent below 10; inactive = the rest.

test system: HL-60(TB) leukemia; assay: NCI-60 one-dose screen, 48 h (100 = growth as untreated, 0 = no growth, -100 = all killed); settings: 10 µM unless noted

**Q.** `CC(=O)OC[C@H]1OC(Sc2sc(C(=O)c3ccc(Br)cc3)c(N)c2-c2nc3ccccc3s2)[C@H](OC(C)=O)[C@@H](OC(C)=O)[C@@H]1OC(C)=O` (stereo not given in full) was tested. Which growth did it give?
**A.** Its growth is 113% (inactive).

**Q.** `ClCC1(Cn2cnc3c(Cl)nc(Cl)nc32)COC1` was tested. Which growth did it give?
**A.** Its growth is 91.6% (inactive).

**Q.** For `Cc1ccc(C)c(COc2cc(NC(=O)c3ccc4c(c3)OCO4)ccc2N(C)S(C)(=O)=O)c1`, which growth is on record?
**A.** The growth was -5.51% (active).

**Q.** `CCN(CC)CCCC(C)Nc1ccnc2cc(Cl)c(SCc3ccccc3)cc12` (stereo not given) was tested. Which growth did it give?
**A.** Its growth is -64.8% (active).

**Q.** `Cc1nn(-c2nc3ccccc3[nH]2)c2c1C(c1ccc3c(c1)OCO3)CC(=O)N2` (stereo not given) was tested. Which growth did it give?
**A.** Its growth is -24.3% (active).

**Q.** For `C#CCn1c2c(c3ccccc31)C[C@]1(C)[C@H]3CC[C@@H]4[C@@H]5C(=CCC[C@H]5C(=C)C)CC[C@@]4(C)[C@]3(C)CC[C@H]1C2(C)C`, which growth is on record?
**A.** Its growth is 101% (inactive).

**Q.** `COC(=O)C1(CC(C)=O)NC(=S)NC(=O)C1C#N` (stereo not given) was tested. Which growth did it give?
**A.** The growth was 102% (inactive).

**Q.** For `Cc1nnc(/N=C2\NC(=O)/C(=C/C=C/c3ccccc3)S2)s1`, which growth is on record?
**A.** The growth was 75.3% (inactive).

**Q.** Which growth does the source give for `NN1CCOC(c2ccccc2)C1` (stereo not given) here?
**A.** Its growth is -22.4% (active).

**Q.** For `COc1ccc(/C=c2\sc3n(c2=O)NC2C(N=3)N(C)C(=O)N2C)cc1` (stereo not given), which growth is on record?
**A.** Its growth is 98.4% (inactive).

**Q.** `CC12OC(CC(O)C1O)n1c3ccccc3c3c4c(c5c6ccccc6n2c5c31)C(=O)N(CCN1CCOCC1)C4=O` (stereo not given) was tested. Which growth did it give?
**A.** Its growth is 7.54% (active).

**Q.** With `CS(=O)(=O)OC1CC(n2ccc(=O)[nH]c2=O)OC1COC(c1ccccc1)(c1ccccc1)c1ccccc1` (stereo not given) as the compound, how does the growth read?
**A.** The growth was 97.6% (inactive).

**Q.** Which growth does the source give for `Clc1ccc2c(c1)N(CCCN1CCCC1)c1ccccc1S2` here?
**A.** Its growth is 17.1% (inactive).

**Q.** How did the growth turn out when `CSc1nc(NCCO)c(C#N)c(-c2cccc([N+](=O)[O-])c2)n1` was run?
**A.** The growth was 104% (inactive).

**Q.** `CC1(C)NC(=S)NC1=O` was tested. Which growth did it give?
**A.** The growth was 89.9% (inactive).

**Q.** With `COc1cc(CN(c2ccc(Cl)cc2)C2OC(=O)c3ccccc32)cc(OC)c1OC` (stereo not given) as the compound, how does the growth read?
**A.** The growth was 21.7% (inactive).

**Q.** `N#Cc1c(Nc2cccc(Cl)c2)sc(C(=O)c2cc3cc(Cl)ccc3o2)c1N` was tested. Which growth did it give?
**A.** Its growth is 92.9% (inactive).

**Q.** With `Oc1ccc(/C=N/NC(=S)Nc2ccccc2)nc1` as the compound, how does the growth read?
**A.** The growth was -8.79% (active).

**Q.** For `C=CN(C)S(C)(=O)=O`, which growth is on record?
**A.** Its growth is 5.83% (active).

**Q.** Which growth does the source give for `COc1ccc(/C(C)=C(\c2ccc(OCCN3CCOCC3)cc2)c2ccc(OC(=O)C3CCCCC3)cc2)cc1` here?
**A.** Its growth is 126% (inactive).

**Q.** For `Cc1cc(Cl)ccc1Nc1nc(C(F)(F)F)ccc1C(=O)N/N=C/c1ccc(Cl)cc1`, which growth is on record?
**A.** The growth was -33.8% (active).

**Q.** How did the growth turn out when `CCCCC(=O)Nc1c(C(=O)Nc2ccccc2)sc2nc3c(cc12)C(OC(=O)CCCC)CCC3` (stereo not given) was run?
**A.** Its growth is 99.3% (inactive).

**Q.** With `Cc1ccc(C(=Nc2ccccc2)N=P(c2ccccc2)(c2ccccc2)c2ccccc2)cc1` as the compound, how does the growth read?
**A.** Its growth is -4.41% (active).

**Q.** `CC(=O)O[C@H]1CC2CCC3C(CC[C@@]4(C)C3C[C@H]([N+]3(C)CCCCC3)[C@@H]4OC(C)=O)[C@@]2(C)C[C@@H]1N1CCCCC1` (stereo not given in full) was tested. Which growth did it give?
**A.** Its growth is 107% (inactive).

**Q.** `Cc1ccc(-c2nc([P+](c3ccccc3)(c3ccccc3)c3ccccc3)c(Nc3ccccc3)o2)cc1` was tested. Which growth did it give?
**A.** Its growth is -48.4% (active).

**Q.** Which growth does the source give for `COc1cnc2c(c1)C(=O)c1c-2n(CCCCl)c(=O)c2ccncc12` here?
**A.** Its growth is 15.8% (inactive).

**Q.** `O=C(/C=C/c1cc2ccccc2[nH]c1=O)c1ccc(Cl)cc1` was tested. Which growth did it give?
**A.** The growth was 11.6% (inactive).

**Q.** Which growth does the source give for `COc1cc2ncnc(Oc3cccc(NC(=O)Nc4cc(C(C)(C)C(F)(F)F)on4)c3)c2cc1OC` here?
**A.** The growth was 12.1% (inactive).

**Q.** Which growth does the source give for `COc1ccc2[nH]c3nc4cnccc4cc3c2c1` here?
**A.** Its growth is 108% (inactive).

**Q.** With `CCN1C(=O)C(C)C=C(C)C=C1C` (stereo not given) as the compound, how does the growth read?
**A.** Its growth is 94.4% (inactive).

**Q.** For `Cn1cc(-c2csc(-c3c[nH]c4ncccc34)n2)c2cc(F)cnc21`, which growth is on record?
**A.** Its growth is 79.8% (inactive).

**Q.** For `CC(C)=CCC[C@](C)(O)[C@H]1CC[C@]2(C)[C@@H]1CC[C@@H]1[C@@]3(C)CC/C(=N/O)C(C)(C)[C@@H]3CC[C@]12C`, which growth is on record?
**A.** Its growth is 5.25% [100 µM] (active).

**Q.** For `CC1=Nc2cnc(Nc3ccc(N4CCCCC4)cc3)nc2Nc2ccccc21`, which growth is on record?
**A.** The growth was 28.1% (inactive).

**Q.** How did the growth turn out when `CCCCn1c(=O)c2c(nc(NCCc3ccc(O)c(O)c3)n2CCC)n(CCCC)c1=O` was run?
**A.** Its growth is 60.3% (inactive).

**Q.** With `Cc1c2ccccc2nc2cc3c(cc12)[C@H]1CC[C@]2(C)C(=O)CC[C@H]2[C@@H]1CC3` as the compound, how does the growth read?
**A.** The growth was 97.1% (inactive).

**Q.** With `O=c1c(O)cccn1CCCNCCCN(CCCn1cccc(O)c1=O)CCCn1cccc(O)c1=O` as the compound, how does the growth read?
**A.** Its growth is 120% (inactive).

**Q.** Which growth does the source give for `Cc1ccccc1-c1cc(-c2ccc(Br)s2)[nH]c(=O)c1C#N` here?
**A.** Its growth is 82% (inactive).

**Q.** For `COc1ccc(CNC(=O)c2c(C)n([O-])c3ccc(OC)cc3[n+]2=O)cc1`, which growth is on record?
**A.** Its growth is 92.5% (inactive).

**Q.** Which growth does the source give for `COc1cc(/C=C/C(=O)c2c(C)nc3ccccc3c2/C=C/c2ccc(C)cc2)cc(OC)c1OC` here?
**A.** Its growth is 12.5% (inactive).

**Q.** How did the growth turn out when `CC(C)[N+](C)(CCOC(COc1ccccc1)COc1ccccc1)C(C)C` was run?
**A.** The growth was 30.7% (inactive).
